Laboratory results reported in PubChem BioAssay (NCATS).
Records with an inconclusive call do not appear. Active and inactive are the calls of the source. Unless noted, calls follow the shape of the full dose curve.

Assays:
[1] = target: Estrogen receptor (Homo sapiens) (UniProt P03372); experiment: qHTS assay for small molecule agonists of estrogen receptor alpha signaling (AID 588514);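 also: 0% = vehicle only and 100% = reference agonist; nearly all actives have a fitted effect of over 70% in size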
How it was run: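 Efficacy is expressed against 20 nM 17-beta-estradiol (100%) and DMSO basal (0%); EC50 from Hill equation. Assay: beta-lactamase reporter in ER-alpha-UAS-bla HEK 293 cells, 18 h compound incubation, CCF4 detection.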

[2] = target: Glucocorticoid receptor (Homo sapiens) (UniProt P04150); experiment: qHTS assay for small molecule agonists of glucocorticoid receptor signaling (AID 588532; active = well fitted curve in the direction sought with a large enough effect in the signal ratio, with a control signal flat; the % refers to the signal ratio;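 also: 100% = dexamethasone at 0.1 µM and 0% = DMSO only wells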); conditions: HeLa MMTV-bla, beta-lactamase ratio, agonist, 18 h; stronger effect = higher value; percent of dexamethasone control, DMSO zero
How it was run: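 MMTV-bla HeLa, beta-lactamase reporter; medium with 1% charcoal/dextran-stripped FBS; cpds up to 92 uM, 18 h, 37 C; CCF4 readout 460/530 nm; Hill fit → EC50, efficacy vs 0.1 uM dexamethasone = 100%.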

[3] = target: Glucocorticoid receptor (Homo sapiens) (UniProt P04150); experiment: qHTS assay for small molecule antagonists of glucocorticoid receptor signaling (AID 588533; active = well fitted inhibition curve with a large enough effect in the signal ratio, with a control signal flat, not every such curve was filed as active; the % refers to the signal ratio;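 also: cells stimulated with 2 nM dexamethasone as agonist; % is scaled to controls: 0 for no effect and ±100 for the full control effect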)
How it was run: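 Antagonist-mode qHTS: compound titrations added to GRE-bla HeLa cells, then dexamethasone 2 nM final; 18 h, 37 C. CCF4 FRET fluorescence normalized to dexamethasone and DMSO; IC50 from Hill fit.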

[4] = qHTS assay for small molecule antagonists of peroxisome proliferator-activated receptor delta signaling (AID 588535); conditions: HEK293T PPARd-UAS-bla, beta-lactamase FRET ratio, 18 h; 460 nm channel;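 also: cells co-treated with a PPAR-delta agonist as stimulator during compound exposure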
How it was run: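 Inhibition of PPAR-delta response element-driven beta-lactamase expression is measured in HEK293T cells exposed to a compound titration series for 18 hrs at 37 C. Half-maximal inhibition comes from Hill equation fitting.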

[5] = target: Peroxisome proliferator-activated receptor gamma (Homo sapiens) (UniProt P37231); experiment: qHTS assay for small molecule agonists of peroxisome proliferator-activated receptor gamma signaling (AID 588536; active = well fitted curve in the direction sought with a large enough effect in the signal ratio, with a control signal flat, not every such curve was filed as active; the % refers to the signal ratio;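 also: 0% = DMSO basal wells and 100% = rosiglitazone at 2 µM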)
How it was run: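 Compound treatment: 16 h, 37 C, HEK293 GeneBLAzer cells. Detection: CCF4, 2 h RT. Values: Hill-fit EC50, efficacy as % of 2 uM rosiglitazone.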

[6] = target: Vitamin D3 receptor (Homo sapiens) (UniProt P11473); experiment: qHTS assay for small molecule agonists of vitamin D receptor signaling (AID 588543);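 also: 0% = DMSO basal and 100% = reference agonist control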
How it was run: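 Reporter cells (HEK293T, VDR-UAS-bla) were seeded in medium with 2% charcoal-stripped serum and incubated 5 h, then compounds in concentration series were added for 16 h at 37 °C. Stimulation was scaled between DMSO basal and 50 nM 1α,25-dihydroxyvitamin D3.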

[7] = qHTS assay for small molecule agonists of retinoid X receptor alpha signaling (AID 588544); conditions: HEK293T RXRa-UAS-bla, beta-lactamase reporter, 18 h; 530 nm emission;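 as to activation: 0% = DMSO basal wells and 100% = reference agonist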
[8] = target: Retinoic acid receptor RXR-alpha (Homo sapiens) (UniProt P19793); experiment: as above
[9] = target: Thyroid hormone receptor beta (Homo sapiens) (UniProt P10828); experiment: qHTS assay for small molecule agonists of thyroid hormone receptor beta signaling (AID 588545);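 also: 0% = DMSO only and 100% = 10 nM T3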
How it was run: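 Beta-lactamase reporter activity under TR response element control is measured in HEK 293 cells after 18 hrs compound exposure. Signal is ratiometric CCF4 fluorescence, 460/530 nm.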

[10] = qHTS assay for small molecule antagonists of retinoid X receptor alpha signaling (AID 588546; active = well fitted inhibition curve with a large enough effect in the signal ratio, with a control signal flat, not every such curve was filed as active; the % refers to the signal ratio;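 also: cells stimulated with 9-cis-retinoic acid as agonist; % is scaled to controls: 0 for no effect and ±100 for the full control effect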); conditions: HEK293T RXRa-UAS-bla, beta-lactamase ratio, antagonist mode; measured here: W530 green channel, cytotoxicity proxy
How it was run: (§1)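 Beta-lactamase reporter inhibition, read as CCF4 fluorescence ratio (ex 405, em 460/530 nm) after 2 h at RT. HEK293T UAS-bla cells, 2500/well, were stimulated with 9-cis-RA at 500 or 100 nM final alongside test compound for 18 h at 37 C.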

[11] = target: Retinoic acid receptor RXR-alpha (Homo sapiens) (UniProt P19793); experiment: as above; conditions: HEK293T RXRa-UAS-bla, beta-lactamase ratio, antagonist mode
How it was run: as §1

[12] = target: Thyroid hormone receptor beta (Homo sapiens) (UniProt P10828); experiment: qHTS assay for small molecule antagonists of thyroid hormone receptor beta signaling (AID 588547; active = well fitted inhibition curve with a large enough effect in the signal ratio, with a control signal flat, not every such curve was filed as active; the % refers to the signal ratio;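 also: cells stimulated with 0.4 nM T3 agonist during compound exposure; series mostly up to about 77 µM; % is scaled to controls: 0 for no effect and ±100 for the full control effect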); conditions: TR-UAS-bla HEK293, beta-lactamase ratio, antagonist mode, 18 h
How it was run: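 TR-UAS-bla GripTite HEK293 cells in 2% charcoal/dextran FBS medium were preincubated 4 h at 37 C, given compound (0.59 nM to 92 uM) plus 0.4 nM T3 (final) for 18 h, then CCF4 for 2 h at RT; Hill fit gave IC50.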

[13] = target: Peroxisome proliferator-activated receptor alpha (Homo sapiens) (UniProt Q07869); experiment: qHTS assay for small molecule agonists of the peroxisome proliferator-activated receptor alpha (PPARalpha) signaling pathway (AID 651778; active = well fitted curve in the direction sought with a large enough effect; an effect the other way counts as inactive or inconclusive; also: % of control where 0% means no effect); conditions: PathHunter PPARalpha complementation, chemiluminescence, 6 h; max response: stronger effect = higher value
How it was run: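 Cells plated at 2,000/well and held overnight at 37 C, 5% CO2, then compound added by pin tool for 6 hr; after PathHunter detection reagent and 60 min at room temperature, chemiluminescence from enzyme complementation was read.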

[14] = qHTS assay for small molecule agonists of the antioxidant response element (ARE) signaling pathway measured by Nrf2-dependant transcriptional activity (AID 720636; active = well fitted curve in the direction sought with a large enough effect in the repeat runs; an effect the other way counts as inactive or inconclusive;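 also: HepG2 cells with an ARE-driven luciferase reporter; % of control where 0% means no effect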)
How it was run: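 Cells: ARE-luc HepG2 with Nrf2-responsive luciferase. Medium contained 1% dialyzed FBS. Compound exposure lasted 16 hr at 37 C and 5% CO2, followed by ONE-Glo luciferase detection.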

[15] = qHTS assay for small molecule agonists of the antioxidant response element (ARE) signaling pathway measured by Nrf2-dependant transcriptional activity - cell viability counter screen (AID 720653; active = well fitted curve in the direction sought with a large enough effect in the repeat runs; an effect the other way counts as inactive or inconclusive; also: % is scaled to controls: 0 for no effect and ±100 for the full control effect); conditions: ARE-bla HepG2 viability, CellTiter-Glo ATP luminescence, 16 h; max response: stronger effect = lower value
How it was run: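 ARE-bla HepG2 cells (2,000/well) rested 5 hrs at 37C/5% CO2, then exposed to compounds in DMSO for 16 hrs. Viability was read in the same wells as intracellular ATP by luminescence, 30 min at room temperature after reagent addition.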

[16] = qHTS assay for cell viability of HEK293 cells (AID 743288; active = well fitted curve in the direction sought with a large enough effect; an effect the other way counts as inactive or inconclusive; also: % is scaled to controls: 0 for no effect and ±100 for the full control effect; nearly all actives have a fitted effect of over 50% in size); conditions: ATP luminescence (CellTiter-Glo), 18 h; max response: stronger effect = lower value
How it was run: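 Viable-cell counts were inferred from luciferase-based ATP content in HEK293 cells seeded at 2,000/well, pre-incubated ≥5 h, then dosed with DMSO-solubilised compounds for 18 h at 37 C.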

[17] = qHTS assay for cell viability of the p53RE-bla HCT-116 cell line (AID 743292; active = well fitted curve in the direction sought with a large enough effect; an effect the other way counts as inactive or inconclusive; also: % is scaled to controls: 0 for no effect and ±100 for the full control effect; nearly all actives have a fitted effect of over 55% in size)
How it was run: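 HCT-116 p53RE-bla cells seeded 4,000/well; 5 h at 37 C; compound (DMSO) added; 16 h at 37 C; CellTiter-Glo added, 30 min RT; luminescence read.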

[18] = target: Nuclear receptor subfamily 1 group I member 2 (Rattus norvegicus) (UniProt Q9R1A7); experiment: qHTS assay for small molecule activators of the rat pregnane X receptor (rPXR) signaling pathway (AID 651751; call rule not given here; also: 0% is about no effect); conditions: rPXR reporter cells, luciferase (One-Glo), 24 h
[19] = qHTS assay for small molecule activators of the human pregnane X receptor (PXR) signaling pathway (AID 720659; call rule not given here; also: 0% is about no effect)
[20] = qHTS assay for environmental chemicals that activate the Aryl hydrocarbon Receptor (AhR) signaling pathway (AID 651777; active = well fitted curve in the direction sought with a large enough effect; an effect the other way counts as inactive or inconclusive; also: % of control where 0% means no effect; nearly all actives have a fitted effect of over 15% in size); conditions: 1A2-DRE human hepatoma cells, luciferase, 24 h; activation: stronger effect = higher value
How it was run: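 1A2-DRE human hepatoma reporter line; 1,200 cells/well; cmpd or DMSO 24 h, 37 C/5% CO2; One-Glo 30 min RT; luciferase lum.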

Vitamin D3 receptor (Homo sapiens), sequence (P11473 whole entry, looked up): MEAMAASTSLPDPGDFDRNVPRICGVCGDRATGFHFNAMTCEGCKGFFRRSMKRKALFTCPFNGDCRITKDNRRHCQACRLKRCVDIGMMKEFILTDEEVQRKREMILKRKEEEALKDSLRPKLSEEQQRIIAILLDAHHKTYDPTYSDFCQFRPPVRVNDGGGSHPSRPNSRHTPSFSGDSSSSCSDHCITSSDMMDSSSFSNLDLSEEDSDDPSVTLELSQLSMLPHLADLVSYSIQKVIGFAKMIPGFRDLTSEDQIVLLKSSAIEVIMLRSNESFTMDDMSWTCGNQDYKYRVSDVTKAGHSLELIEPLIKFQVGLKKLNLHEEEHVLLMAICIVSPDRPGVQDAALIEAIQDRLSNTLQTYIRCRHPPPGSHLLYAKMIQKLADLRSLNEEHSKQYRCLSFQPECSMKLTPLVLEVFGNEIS
Peroxisome proliferator-activated receptor gamma (Homo sapiens), sequence (P37231 whole entry, looked up): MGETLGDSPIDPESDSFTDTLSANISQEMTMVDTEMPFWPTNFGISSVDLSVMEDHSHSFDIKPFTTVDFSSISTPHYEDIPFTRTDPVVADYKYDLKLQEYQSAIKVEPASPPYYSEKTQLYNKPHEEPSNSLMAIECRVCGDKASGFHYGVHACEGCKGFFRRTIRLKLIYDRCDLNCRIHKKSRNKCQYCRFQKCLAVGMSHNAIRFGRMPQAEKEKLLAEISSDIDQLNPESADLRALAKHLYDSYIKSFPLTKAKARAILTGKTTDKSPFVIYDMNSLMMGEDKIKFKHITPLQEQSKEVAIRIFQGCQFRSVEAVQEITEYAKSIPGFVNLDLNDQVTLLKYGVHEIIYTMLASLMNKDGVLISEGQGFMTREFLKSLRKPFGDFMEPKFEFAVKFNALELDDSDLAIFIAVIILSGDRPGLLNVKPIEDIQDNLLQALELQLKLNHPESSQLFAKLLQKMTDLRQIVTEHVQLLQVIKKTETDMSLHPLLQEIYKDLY
Retinoic acid receptor RXR-alpha (Homo sapiens), sequence (P19793 whole entry, looked up): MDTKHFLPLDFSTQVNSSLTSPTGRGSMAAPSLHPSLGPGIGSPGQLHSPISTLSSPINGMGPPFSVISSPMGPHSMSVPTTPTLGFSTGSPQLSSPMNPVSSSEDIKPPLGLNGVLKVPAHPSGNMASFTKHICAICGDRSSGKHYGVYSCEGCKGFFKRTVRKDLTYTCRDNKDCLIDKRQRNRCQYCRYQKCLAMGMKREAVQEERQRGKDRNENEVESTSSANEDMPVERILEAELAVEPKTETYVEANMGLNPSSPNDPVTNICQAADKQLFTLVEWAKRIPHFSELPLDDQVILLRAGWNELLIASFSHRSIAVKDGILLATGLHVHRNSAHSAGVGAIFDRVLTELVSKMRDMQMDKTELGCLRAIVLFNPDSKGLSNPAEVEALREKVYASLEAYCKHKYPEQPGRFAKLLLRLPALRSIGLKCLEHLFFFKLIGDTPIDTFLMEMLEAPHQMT
Peroxisome proliferator-activated receptor alpha (Homo sapiens), sequence (Q07869 whole entry, looked up): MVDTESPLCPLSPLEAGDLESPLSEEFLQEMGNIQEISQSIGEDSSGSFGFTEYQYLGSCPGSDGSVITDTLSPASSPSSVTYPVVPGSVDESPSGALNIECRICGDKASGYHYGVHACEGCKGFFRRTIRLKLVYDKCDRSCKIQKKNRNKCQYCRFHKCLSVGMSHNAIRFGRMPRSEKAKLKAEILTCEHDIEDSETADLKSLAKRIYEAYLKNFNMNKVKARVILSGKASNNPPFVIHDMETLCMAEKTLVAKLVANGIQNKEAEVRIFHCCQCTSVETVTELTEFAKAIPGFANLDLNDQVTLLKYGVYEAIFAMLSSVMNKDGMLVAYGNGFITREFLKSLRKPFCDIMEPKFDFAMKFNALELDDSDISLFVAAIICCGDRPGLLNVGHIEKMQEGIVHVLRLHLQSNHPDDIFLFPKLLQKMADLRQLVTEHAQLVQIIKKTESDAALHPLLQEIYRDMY
Nuclear receptor subfamily 1 group I member 2 (Rattus norvegicus), sequence (Q9R1A7 whole entry, looked up): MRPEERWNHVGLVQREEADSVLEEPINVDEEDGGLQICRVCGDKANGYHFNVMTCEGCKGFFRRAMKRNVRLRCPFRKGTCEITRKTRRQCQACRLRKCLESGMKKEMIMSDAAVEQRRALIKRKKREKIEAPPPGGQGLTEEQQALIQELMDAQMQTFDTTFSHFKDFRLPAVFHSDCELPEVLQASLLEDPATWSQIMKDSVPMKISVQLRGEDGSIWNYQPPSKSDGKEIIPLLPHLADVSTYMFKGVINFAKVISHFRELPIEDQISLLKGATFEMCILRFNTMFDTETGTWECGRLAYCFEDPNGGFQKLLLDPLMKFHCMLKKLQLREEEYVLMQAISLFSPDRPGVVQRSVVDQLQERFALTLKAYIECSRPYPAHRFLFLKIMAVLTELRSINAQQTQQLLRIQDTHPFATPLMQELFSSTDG
Thyroid hormone receptor beta (Homo sapiens), sequence (P10828 whole entry, looked up): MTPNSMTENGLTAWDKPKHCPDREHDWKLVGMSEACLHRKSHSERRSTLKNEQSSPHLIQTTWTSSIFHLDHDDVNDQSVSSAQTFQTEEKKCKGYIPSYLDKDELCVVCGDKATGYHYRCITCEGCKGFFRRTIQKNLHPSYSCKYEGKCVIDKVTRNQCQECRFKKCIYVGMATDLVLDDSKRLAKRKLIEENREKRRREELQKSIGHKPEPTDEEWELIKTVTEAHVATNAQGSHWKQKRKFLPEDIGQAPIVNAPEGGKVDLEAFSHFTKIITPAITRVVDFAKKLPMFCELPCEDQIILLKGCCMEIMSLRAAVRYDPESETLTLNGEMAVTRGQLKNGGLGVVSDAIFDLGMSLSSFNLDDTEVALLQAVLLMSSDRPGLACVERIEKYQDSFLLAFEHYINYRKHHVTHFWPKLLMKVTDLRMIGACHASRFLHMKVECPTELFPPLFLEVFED
Glucocorticoid receptor (Homo sapiens), sequence (P04150 whole entry, looked up): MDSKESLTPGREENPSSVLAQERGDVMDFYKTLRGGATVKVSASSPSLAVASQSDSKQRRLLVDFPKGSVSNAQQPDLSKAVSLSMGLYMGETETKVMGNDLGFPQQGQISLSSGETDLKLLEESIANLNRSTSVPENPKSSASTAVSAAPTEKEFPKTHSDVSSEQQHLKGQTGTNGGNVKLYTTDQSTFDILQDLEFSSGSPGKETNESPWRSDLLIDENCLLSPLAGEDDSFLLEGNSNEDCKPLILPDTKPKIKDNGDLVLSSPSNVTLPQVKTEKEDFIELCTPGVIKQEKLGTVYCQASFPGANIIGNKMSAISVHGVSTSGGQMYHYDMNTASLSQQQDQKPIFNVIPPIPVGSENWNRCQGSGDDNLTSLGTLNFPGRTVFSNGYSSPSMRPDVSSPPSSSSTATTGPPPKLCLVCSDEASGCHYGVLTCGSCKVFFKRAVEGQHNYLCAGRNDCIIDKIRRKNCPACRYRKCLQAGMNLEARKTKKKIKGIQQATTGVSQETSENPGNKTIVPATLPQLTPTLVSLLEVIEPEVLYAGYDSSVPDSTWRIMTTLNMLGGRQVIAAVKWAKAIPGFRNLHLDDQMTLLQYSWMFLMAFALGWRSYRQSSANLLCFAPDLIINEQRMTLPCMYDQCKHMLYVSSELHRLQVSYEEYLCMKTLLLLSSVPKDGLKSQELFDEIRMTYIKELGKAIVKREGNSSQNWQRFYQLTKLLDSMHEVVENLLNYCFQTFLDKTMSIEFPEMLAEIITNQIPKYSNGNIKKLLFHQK
Estrogen receptor (Homo sapiens), sequence (P03372 whole entry, looked up): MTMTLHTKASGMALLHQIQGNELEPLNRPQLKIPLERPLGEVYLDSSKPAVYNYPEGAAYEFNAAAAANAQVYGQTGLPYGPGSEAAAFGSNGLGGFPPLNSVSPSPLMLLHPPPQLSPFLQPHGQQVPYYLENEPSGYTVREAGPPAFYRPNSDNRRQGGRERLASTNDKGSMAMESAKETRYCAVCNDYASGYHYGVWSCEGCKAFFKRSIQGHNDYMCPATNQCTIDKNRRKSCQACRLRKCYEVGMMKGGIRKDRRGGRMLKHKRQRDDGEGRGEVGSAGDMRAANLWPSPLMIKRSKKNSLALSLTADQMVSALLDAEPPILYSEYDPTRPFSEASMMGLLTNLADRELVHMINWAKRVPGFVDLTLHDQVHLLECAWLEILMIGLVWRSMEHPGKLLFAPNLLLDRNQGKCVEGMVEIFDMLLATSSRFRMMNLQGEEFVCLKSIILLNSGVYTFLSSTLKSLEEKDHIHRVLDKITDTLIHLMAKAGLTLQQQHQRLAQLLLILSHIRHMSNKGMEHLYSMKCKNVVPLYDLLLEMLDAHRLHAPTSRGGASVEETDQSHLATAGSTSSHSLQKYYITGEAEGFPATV

FC(F)(F)c1ccc(Cl)c(Cl)c1
40.3%: max response [4]
inactive: Potency [1] | activation [2] -1.21% | Potency [3] | outcome [5] | outcome [6] | Potency [8] | Potency [9] | max response [11] -9.01% | activity change % (negative = inhibition) [12] 7.4% | max response [13] 0.167% | Potency [14] | max response [15] -4.28% | max response [16] -13.4% | Potency [17] | max response [18] -0.267% | outcome [19]
5.97%: max response [10]
-13.8%: max response [7]

Nc1ccc(N)c2c1C(=O)c1c(N)ccc(N)c1C2=O
-9.83%: max response [7]
inactive: Potency [1] | activation [2] 0.353% | Potency [3] | outcome [5] | outcome [6] | Potency [8] | Potency [9] | activity change % (negative = inhibition) [12] 20.4% | activation [20] 12.2% | max response [13] 7.09% | max response [15] -2.4% | max response [16] -28.2% | Potency [17] | max response [18] -7.59% | outcome [19]

CCOC(=O)COc1cc(-n2ncc(C(F)(F)F)c(C)c2=O)c(F)cc1Cl
inactive: activation [2] 13.3% | outcome [5] | outcome [6] | Potency [8] | Potency [9] | activity change % (negative = inhibition) [12] -20.3% | activation [20] -2.83% | max response [13] -2.22% | Potency [14] | max response [15] 9.1% | max response [16] 2.7% | max response [18] -8.22% | outcome [19]
-4.58%: max response [4]
9.89%: max response [7]

CC1(C)C(=O)NC(=O)N1CO
-10.3%: max response [7]
-6.79%: max response [10]
inactive: activation [2] -5.05% | Potency [3] | outcome [5] | outcome [6] | Potency [8] | Potency [9] | max response [11] -4.89% | activation [20] 1.93% | max response [13] -1.57% | Potency [14] | max response [15] -2.23% | max response [16] -2.85% | Potency [17] | max response [18] 1.33% | outcome [19]
11.7%: max response [4]
